# Screening data as filed in PubChem BioAssay.
# Only a selection was taken, and hits are over-represented in it overall.
# Pf apPOL inh – Pf-apPOL inhibitors, biochemical, fluorescence; Recombinant Pf-apPOL, molecular beacon fluorescence, 1.5 h; inhibition, % at 10 µM; 210,000 compounds, 0.25% hits; Plasmodium falciparum apicoplast DNA polymerase (apPOL); AID 1794808, 2022
# mHTT CaM bind – mutant huntingtin-calmodulin interaction inhibitors – biochemical, AlphaScreen, primary screen; AlphaScreen His-mHTT/GST-CaM binding, luminescence; 190,000 compounds, 3.6% hits; inhibition, % at 15 µM;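 further: 0% = both proteins with DMSO and 100% = one protein alone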
# An asterisk follows results filed as active; i = inactive; nt = no result given. No stated cut-off is given here; in the data, active means inhibition above about 50%; inactive means the rest.
SMILES,Pf apPOL inh,mHTT CaM bind
CC(C(=O)c1ccccc1)S(=O)(=O)c1ccccc1 (stereo not given),-3.4,-10.0
C=C(C)CC1Nc2ccccc2NC1CC(=C)C (stereo not given),nt,56.0*
Cc1cccc(NC(=O)Cn2c(=O)n(-c3ccc(F)cc3)c3ncccc32)c1,3.3,-0.2
CCc1ccc(CNC(=O)C2CCN(c3cncnc3N3CCN(C)CC3)CC2)cc1,-1.4,20.6
Cc1nc2ncccn2c1-c1csc(Nc2cccc([N+](=O)[O-])c2)n1,-14.0,-2.5
Cc1ccnc(N2CCCC(C(=O)N3CCN(c4cc(Cl)ccc4C)CC3)C2)n1 (stereo not given),-5.1,90.4*
Oc1ccc(-c2[nH]ncc2Oc2ccccc2)c(O)c1,2.5,44.0
CC1C(=O)N(c2ccc(F)cc2)CCN1C(=O)C1CCC1 (stereo not given),-0.5,-5.7
COc1ccc(OC)c(CNc2sc3c(c2C(=O)Nc2cc(OC)ccc2OC)CCC3)c1,-16.5,66.0*
O=C(Nc1ccccc1F)C1CCc2sc(C(=O)N3CCOCC3)cc2C1 (stereo not given),-2.9,4.5
CN=C1S/C(=C\c2cccc(F)c2)C(=O)N1C,-4.9,3.0
COc1ccc(OC)c(N2CCN(Cc3ccc(F)cc3)C(C)C2=O)c1 (stereo not given),4.0,73.8*
Cc1ccc(CCNC(=O)c2ccc(N3C(=O)NC4CC3(C)Oc3ccccc34)cc2)cc1 (stereo not given),-6.0,49.0
Cc1cccc(NS(=O)(=O)c2cc3c(s2)CCN(C(=O)C2CC2)C3)c1,-0.4,8.0
CC(C)C(=O)NCc1cccnc1-c1ccc(F)cc1,-2.8,-9.1
Cc1ccc(CC(=O)N2CCc3c(c(C(=O)NCc4ccc(F)cc4)nn3C)C2)cc1,-9.4,69.4*
Cc1ccc(Cn2nc(C)c(NC(=O)c3noc4c3CCCCC4)c2C)cc1,-0.6,15.3
O=C(Nc1cccc2c1C(=O)NC2=O)c1ccc(Cl)s1,1.3,100.1*
CC(C)C[C@@H](COc1ccccc1)N1CCN(CCc2ccccc2)CCC1=O,-9.6,84.2*
CCC(=O)NC(c1ccccc1)c1ccc2cccnc2c1O (stereo not given),-0.1,100.0*
CCCC(=O)N1CCCC(c2ccnc(Nc3ccc(C)cc3)n2)C1 (stereo not given),-1.5,3.1
O=[N+]([O-])c1cccnc1N1CCOCC1,-8.4,-6.0
Cc1ccccc1N(CC(=O)NCc1ccco1)S(C)(=O)=O,64.7*,1.6
Cc1c(O)ccc2c(CN3CCC(C)CC3)cc(=O)oc12,-6.2,-1.5
Cc1ccc(CN2C(=O)NC3(CCN(C(=O)c4ccccc4)CC3)C2=O)cc1,-6.7,1.4
SMILES,Pf apPOL inh,mHTT CaM bind
COc1ccc(Cl)cc1NC(=O)c1cccc(C(=O)Nc2cc(Cl)ccc2OC)n1,-1.6,-0.3
O=C(NCCc1ccccc1)[C@@H]1CC=C[C@@H]2CCN(Cc3ccc(Cl)c(Cl)c3)C(=O)[C@@H]21,-9.1,99.5*
COc1ccc(Cl)cc1Nc1nc(-c2ccncc2)cs1,-2.9,-1.7
N=C1NC(=O)/C(=C/c2cc(Br)ccc2OCc2ccccc2)S1,-2.4,37.0
CCc1ccc(NC(=O)C2CC(=O)N(CCc3c[nH]c4ccc(F)cc34)C2)cc1 (stereo not given),-1.6,56.8*
COc1ccc(/C=C2\C=C(c3ccccc3)N(c3cccnc3)C2=O)cc1Br,-3.1,53.0*
O=C1CN(C(=O)c2ccccc2F)C(c2ccc(F)cc2)c2cc(Cl)ccc2N1 (stereo not given),-3.8,19.0
COC(=O)c1ccc(-c2csc(NC(=O)c3cc(C)no3)n2)cc1,-0.9,-6.1
COc1cccc(C(=O)N2CCN(c3ccc(-c4ccccn4)nn3)CC2)c1OC,-3.5,100.1*
COc1ccc(-c2csc(Nc3ccc(C)c(Cl)c3)n2)cc1F,-0.8,88.2*
COc1ccc2c(c1)C1C=CCC1C(c1ccc([N+](=O)[O-])cc1)N2 (stereo not given),3.9,94.9*
COc1cc(C(=O)Nc2ccc(NC(=O)c3ccccc3)cc2)cc(OC)c1OC,1.2,3.4
COc1ccc(-c2nc(-c3ccccc3Cl)no2)cc1[N+](=O)[O-],2.2,-3.9
Cc1cccc(NC(=O)N2CCCC(CCC(=O)NCc3ccc(Cl)cc3)C2)c1 (stereo not given),-1.9,-0.1
C=CCN1C(=O)C(O)(CC(=O)c2ccc3c(c2)CCCC3)c2ccccc21 (stereo not given),2.4,56.9*
COC(CNC(=O)c1ccc(Sc2ccc(Br)cc2)c([N+](=O)[O-])c1)OC,-4.3,22.0
Cc1cc2[nH]c(C(=O)Nc3c(F)cccc3F)c(CN3CCOCC3)c2s1,25.8,54.2*
O=C(NC1CCCC1)c1nn2c(C(F)(F)F)cc(-c3ccco3)nc2c1Br,2.9,0.0
CCSc1nccc(=O)[nH]1,5.6,-9.1
O=c1c(=Cc2ccc(F)cc2)sc2n1C(c1cccs1)C1=C(N=2)c2ccccc2CC1 (stereo not given),0.3,nt
Cc1ccc2cccc(SCc3nc(N)nc(Nc4ccccc4)n3)c2n1,-11.9,61.4*
COC(=O)c1ccc(NC(=O)C2CC(=O)N(CCc3c[nH]c4ccc(F)cc34)C2)cc1 (stereo not given),1.8,59.0*
COc1ccc(Nc2cc(C(=O)N3CCCCC3)nc3ccc(OC)cc23)cc1,-1.9,21.6
Brc1ccc2c(c1)C1C=CCC1C(c1ccncc1)N2 (stereo not given),-6.7,95.0*
Nc1ccc(S(=O)(=O)Nc2cccc3cccnc23)cc1,-2.0,57.0*
SMILES,Pf apPOL inh,mHTT CaM bind
COc1ccc(Oc2ccc(N)cc2)cc1,-5.4,21.5
CC1=C(C#N)C(=O)NC(=O)/C1=C\c1ccc(-c2cc([N+](=O)[O-])ccc2Cl)o1,12.1,1.0
CCNC(=O)c1nc(N(C)C)c2c(C)scc2n1,0.2,20.3
CCCCOc1ccc(S(=O)(=O)N2CCOCC2)cc1,-3.2,-3.3
Cc1ccc(NC(=O)Cn2ncc3c(c2=O)N(C)C(=O)CS3)c(Br)c1,1.0,-5.9
O=C(Nc1ccc(F)cc1F)c1csc(-c2ccc(N3CCCCC3)nc2)n1,2.3,-6.8
Cn1cccc1-c1cc2n(n1)CCCN2C(=O)CCC(=O)N1CCc2ccccc2C1,-0.8,54.4*
Cc1ccc(C(=O)N2CCN(c3nc(CN4CCOCC4)cs3)CC2)cc1C,2.7,9.4
CCN(CC)C(=O)CC[C@H]1CC[C@]2(CCCN(Cc3cccs3)C2)O1,-4.6,-3.6
CN=C(C)C(C(=O)OC)=C(O)c1ccc(C(F)(F)F)cc1,-5.6,nt
CC(=O)N1CCc2cc(Br)cc(S(=O)(=O)NCCN3CCC(C)CC3)c21,-0.4,-2.0
O=S1(=O)N[C@@H](Cc2ccccc2)COc2cccc(N3CCN(Cc4ccccc4F)CC3)c21,-9.9,88.9*
COc1ccc(Nc2nc(-c3cccc(NC(C)=O)c3)cs2)cc1,3.4,44.4
O=C(c1ccccc1F)N1CCCCC1CCN1CCOCC1 (stereo not given),-4.5,2.2
COc1cccc(Oc2c(C)oc3cc(OCC(=O)OCc4ccccc4)ccc3c2=O)c1,-1.7,-9.0
Cc1scc2nc(C(=O)Nc3ccccc3)nc(N3CCCC3)c12,-3.0,11.7
Cc1ccc(N2C(=O)NC3CC2(C)Oc2ccc(Br)cc23)cc1C (stereo not given),-1.8,36.0
O=C(Nc1ccc2c(c1)OCO2)Nc1ccc2c(c1)C(=O)N1CCCCC1CCO2 (stereo not given),-2.4,12.7
COC(=O)C1=C(C(=O)OC)[C@]2([C@@H]3C/C=C\CN[C@@H](Cc4ccccc4)C(=O)N3Cc3ccccc3)C=C[C@H]1O2,-3.4,24.7
CCc1ccc(NC(=O)CSc2nnc(-c3ccco3)c(-c3ccco3)n2)cc1,-0.5,92.0*
COc1cc(/C=C2\C(=O)NN(c3ccc(F)cc3)C2=O)cc(I)c1O,-4.9,30.0
O=C(Nc1ccccc1[N+](=O)[O-])c1ccc(Cl)c(S(=O)(=O)NC2CCCC2)c1,-6.6,28.3
